Cytotoxicity call data for 67 compounds are collected here from the antibiotic and cytotoxicity screens of Wong et al. (2023).

Molecules are shown by their SMILES. About 3,300 (8.5%) of roughly 39,000 compounds were called active. The sample holds actives, similar compounds and a random draw of the others, so the mix is not that of the screen.

This assay has as its system HepG2. Briefly: cytotoxicity call (relative viability < 0.9). The following applies: 10 µM.
Turning to `C=CC[C@@H](CC(=O)NCCO)C(=O)NC[C@H](OC(=O)[C@H](CC=C)CC(=O)OC(C)(C)C)c1ccccc1`, the cytotoxicity call is “inactive”. In the case of `C[C@H]1CN([C@@H](C)CO)C(=O)c2cc(NS(=O)(=O)c3cccs3)ccc2O[C@H]1CN(C)S(C)(=O)=O`, the cytotoxicity call was “inactive”. Turning to `CNCc1cnc(NC)nc1`, the cytotoxicity call is “inactive”.

Regarding `C[C@H]1CN([C@@H](C)CO)S(=O)(=O)c2ccc(-c3cncnc3)cc2O[C@H]1CN(C)C(=O)Cc1ccncc1`, the cytotoxicity call is “inactive”.

Consider `C[C@@H]1CCCCO[C@@H](CN(C)CC2CCCCC2)[C@H](C)CN([C@H](C)CO)C(=O)c2cc(NS(=O)(=O)c3cccs3)ccc2O1`, for which the cytotoxicity call was “inactive”. On to `COc1cc(O)c2c(=O)c(OC)c(-c3ccc(OC)c(OC)c3)oc2c1`, for which the cytotoxicity call was “inactive”. Under `C[C@@H]1CN([C@@H](C)CO)C(=O)Cc2cc(NC(=O)Nc3ccc(F)cc3)ccc2O[C@H]1CN(C)Cc1ccc(C(F)(F)F)cc1` stands “active”; under `C[C@H](CO)N1C[C@H](C)[C@H](CN(C)C(=O)NC2CCCCC2)OCCCC[C@H](C)Oc2ccc(NS(=O)(=O)c3cccs3)cc2C1=O`, “inactive”; under `C[C@H]1CN([C@@H](C)CO)C(=O)c2cc(NC(=O)Nc3ccc(F)cc3)ccc2O[C@@H]1CN(C)Cc1ccc(Cl)c(Cl)c1`, “inactive”.

With `Cc1cncc2cccc(S(=O)(=O)NCCN(C/C=C/c3ccc(Br)cc3)C/C=C/c3ccc(Br)cc3)c12`, the cytotoxicity call is “inactive”. Consider `Cc1ccc(S(=O)(=O)Nc2ccc3c(c2)C(=O)N([C@@H](C)CO)C[C@@H](C)[C@@H](CN(C)C(=O)NC2CCCCC2)OCCCC[C@@H](C)O3)cc1`, for which the cytotoxicity call is “inactive”. Under `C[C@@H]1CCCCO[C@@H](CN(C)Cc2ccccc2)[C@@H](C)CN([C@@H](C)CO)C(=O)c2cc(NC(=O)Nc3cccc4ccccc34)ccc2O1` stands “inactive”. For the compound `C[C@H](O)C#Cc1ccc2c(c1)O[C@H](CN(C)C(=O)c1ccncc1)[C@H](C)CN([C@@H](C)CO)S2(=O)=O`, the cytotoxicity call is “inactive”.

With `C[C@@H]1CCCCO[C@H](CN(C)C(=O)Nc2ccc(F)cc2)[C@H](C)CN([C@@H](C)CO)C(=O)c2cc(NS(=O)(=O)c3ccc(Cl)cc3)ccc2O1`, the cytotoxicity call is “inactive”.

Take `C[C@@H]1CN([C@H](C)CO)C(=O)c2cc(NC(=O)Cc3ccccc3)ccc2O[C@@H]1CN(C)Cc1ccc(-c2ccccc2)cc1`: the cytotoxicity call was “inactive”. As for `C[C@H](CO)N1C[C@H](C)[C@H](CN(C)Cc2cccc(C(F)(F)F)c2)Oc2ncc(-c3cc4ccccc4o3)cc2C1=O`, the cytotoxicity call was “inactive”. With `C[C@H]1C/C(=C\N(C)C)C(=O)C1=O`, the cytotoxicity call was “active”.

Turning to `C=CC[C@@H](CC(=O)NCCO)C(=O)N[C@H](COC(=O)[C@H](CC=C)CC(=O)OC(C)(C)C)Cc1c[nH]c2ccccc12`, the cytotoxicity call is “inactive”. As to `C[C@@H]1CN([C@H](C)CO)C(=O)c2cccc(NS(C)(=O)=O)c2O[C@@H]1CN(C)Cc1ccc(C(=O)Nc2ccccc2N)cc1`, the cytotoxicity call was “inactive”. For the compound `COCC(=O)N1CC[C@]2(CC1)CN([C@@H](CO)c1c2c2ccc(cc2n1C)OC)C(=O)Cc1ccccc1`, the cytotoxicity call was “inactive”. In the case of `COc1ccc(S(=O)(=O)Nc2ccc3c(c2)CC(=O)N([C@@H](C)CO)C[C@@H](C)[C@H](CN(C)Cc2ccc(Cl)c(Cl)c2)O3)cc1`, the cytotoxicity call is “inactive”. As for `O=C(Cn1cc(CN2C(=O)COC[C@H]2c2ccccc2)nn1)N1CCC2(CC1)C(=O)NCN2c1ccccc1`, the cytotoxicity call was “inactive”.

With `COCC#Cc1ccc2c(c1)O[C@H](CN(C)C(=O)CN(C)C)[C@H](C)CN([C@H](C)CO)S2(=O)=O`, the cytotoxicity call was “inactive”. Under `C[C@H]1CCCCO[C@@H](CN(C)C(=O)Nc2ccc(C(F)(F)F)cc2)[C@@H](C)CN([C@@H](C)CO)C(=O)c2cc(NC(=O)Nc3ccc(C(F)(F)F)cc3)ccc2O1` stands “inactive”; under `C[C@H](CO)N1C[C@H](C)[C@H](CN(C)Cc2ccc(Oc3ccccc3)cc2)Oc2ccc(NC(=O)Nc3cccc4ccccc34)cc2C1=O`, “active”. Turning to `CC(C)NC(=O)N(C)C[C@H]1Oc2cc(C#Cc3cccc(F)c3)ccc2S(=O)(=O)N([C@H](C)CO)C[C@H]1C`, the cytotoxicity call was “inactive”. On to `CON=C(C(=O)NC1C(=O)N2C(C(=O)O)=C(C[N+]3(C)CCCC3)CSC12)c1csc(N)n1.[Cl-]` (configuration not stated), for which the cytotoxicity call is “inactive”. Then `O=C(O)C1(c2ccccc2)CCCC1`, with “inactive”. On to `COc1ncc(NC(=O)C2CC2)c(OC)n1`, for which the cytotoxicity call was “inactive”.

Consider `C[C@H](CO)N1C[C@H](C)[C@H](CN(C)Cc2cccc(O)c2)OCc2ccccc2-c2c(n(C)c3ccccc23)C1=O`, for which the cytotoxicity call was “inactive”.

Regarding `C[C@@H]1CCCCO[C@@H](CN(C)Cc2ccc(Cl)c(Cl)c2)[C@H](C)CN([C@@H](C)CO)C(=O)c2cc(NC(=O)Nc3cccc4ccccc34)ccc2O1`, the cytotoxicity call was “inactive”.

As for `O=C(C[C@@H]1C[C@@H]2c3cc(NC(=O)c4ccc5c(c4)OCO5)ccc3O[C@@H]2[C@H](CO)O1)NCc1ccccn1`, the cytotoxicity call was “inactive”. Take `O=C1O[C@H](c2ccccc2)[C@H](c2ccccc2)N2[C@H]1[C@@H](C(=O)NC[C@@H](O)c1ccccc1)[C@]1(C(=O)Nc3ccc(C#CC4=CCCCC4)cc31)[C@H]2c1ccccc1OCCO`: the cytotoxicity call was “active”. Then `C[C@H]1CN([C@@H](C)CO)S(=O)(=O)c2ccc(C#Cc3cccc(F)c3)cc2O[C@@H]1CN(C)S(=O)(=O)c1ccccc1F`, with “inactive”; and `O=C(Nc1ccc(C(=O)Nc2ccc(C(=O)Nc3ccc(S(=O)(=O)O)c4cc(S(=O)(=O)O)cc(S(=O)(=O)O)c34)cc2)cc1)Nc1ccc(C(=O)Nc2ccc(C(=O)Nc3ccc(S(=O)(=O)O)c4cc(S(=O)(=O)O)cc(S(=O)(=O)O)c34)cc2)cc1`, with “inactive”.

For `C[C@H]1CN([C@@H](C)CO)C(=O)c2cccc(NC(=O)Nc3cccc4ccccc34)c2O[C@H]1CN(C)Cc1ccc(-c2ccccc2)cc1`, the cytotoxicity call was “inactive”.

As to `C[C@@H]1CCCCO[C@@H](CN(C)C(=O)c2ccncc2)[C@@H](C)CN([C@H](C)CO)C(=O)c2cc(NC(=O)C3CCCCC3)ccc2O1`, the cytotoxicity call is “inactive”.

As to `C[C@H]1CN([C@@H](C)CO)C(=O)c2cc(NC(=O)Cc3cn(C)c4ccccc34)ccc2O[C@@H]1CN(C)C(=O)Nc1ccc(C(F)(F)F)cc1`, the cytotoxicity call is “active”.

Regarding `C[C@@H]1CN([C@H](C)CO)C(=O)Cc2cc(NC(=O)Nc3cccc4ccccc34)ccc2O[C@@H]1CN(C)Cc1ccc(-c2ccccc2)cc1`, the cytotoxicity call was “inactive”.

Consider `N#Cc1cn(C2CCCCC2)c(=O)[nH]c1=O`, for which the cytotoxicity call was “inactive”. Consider `COc1ccc2c3c(n(c2c1)C)[C@@H](CO)N(C[C@]13CN(C1)S(=O)(=O)c1ccc(cc1)C)S(=O)(=O)c1ccc(cc1)C`, for which the cytotoxicity call was “inactive”. Consider `COc1ccccc1CN1C(=O)c2ccccc2[C@](Cc2ccccc2I)(C(=O)O)[C@@H]1c1ccc(CO)cc1`, for which the cytotoxicity call was “inactive”. As for `O=C(C[C@H]1CC[C@H]2[C@@H](COC[C@H](O)CN2C(=O)Nc2ccc(Cl)c(Cl)c2)O1)NCc1ccc(Cl)c(Cl)c1`, the cytotoxicity call is “inactive”. In the case of `CCCC#Cc1cnc2c(c1)C(=O)N([C@H](C)CO)C[C@H](C)[C@H](CN(C)S(=O)(=O)c1cccc(OC)c1)O2`, the cytotoxicity call was “inactive”. On to `Cc1noc(C)c1S(=O)(=O)Nc1ccc2c(c1)C(=O)N([C@H](C)CO)C[C@H](C)[C@@H](CN(C)S(=O)(=O)c1c(C)noc1C)O2`, for which the cytotoxicity call is “inactive”. Regarding `CC(C)CC#Cc1cnc2c(c1)C(=O)N([C@@H](C)CO)C[C@@H](C)[C@@H](CN(C)S(=O)(=O)c1cccs1)O2`, the cytotoxicity call is “inactive”. On to `C[C@H]1CN([C@@H](C)CO)C(=O)Cc2cc(NC(=O)Nc3ccc4c(c3)OCO4)ccc2O[C@@H]1CN(C)Cc1ccc(Cl)c(Cl)c1`, for which the cytotoxicity call is “inactive”. For the compound `COc1ccc(NC(=O)N(C)C[C@@H]2OCCCC[C@@H](C)Oc3ccc(NC(=O)Nc4ccc(C(F)(F)F)cc4)cc3C(=O)N([C@H](C)CO)C[C@@H]2C)cc1`, the cytotoxicity call was “inactive”.

Regarding `C[C@H](CO)N1C[C@H](C)[C@@H](CN(C)C(=O)C2CCOCC2)Oc2ncc(C#CCc3ccccc3)cc2C1=O`, the cytotoxicity call is “inactive”. Turning to `c1ccc(CCNc2ccnc3cc4ccccc4cc23)cc1`, the cytotoxicity call was “active”. With `COc1ccc(CNC(=O)C[C@@H]2C[C@@H]3c4cc(NC(=O)NC5CCCC5)ccc4O[C@@H]3[C@H](CO)O2)cc1`, the cytotoxicity call was “inactive”. As to `COc1ccc(S(=O)(=O)Nc2ccc3c(c2)CC(=O)N([C@H](C)CO)C[C@@H](C)[C@H](CN(C)Cc2ccc(Oc4ccccc4)cc2)O3)cc1`, the cytotoxicity call was “active”. Then `OCc1cccnc1`, with “inactive”; and `CCOc1ccc(Cc2nccc3cc(OCC)c(OCC)cc23)cc1OCC.Cl`, with “active”. Turning to `Cc1ccc(S(=O)(=O)Nc2ccc3c(c2)CC(=O)N([C@@H](C)CO)C[C@@H](C)[C@H](CN(C)S(C)(=O)=O)O3)cc1`, the cytotoxicity call was “inactive”.

Consider `C[C@H](CO)N1C[C@H](C)[C@@H](CN(C)S(=O)(=O)c2ccccc2)OCCCC[C@H](C)Oc2ccc(NC(=O)CCC(F)(F)F)cc2C1=O`, for which the cytotoxicity call is “inactive”. Under `C[C@@H]1CN([C@@H](C)CO)C(=O)c2cc(NC(=O)CCCN(C)C)ccc2O[C@H]1CN(C)S(=O)(=O)c1cccs1` stands “inactive”; under `COc1ccc(S(=O)(=O)Nc2ccc3c(c2)C(=O)N([C@H](C)CO)C[C@H](C)[C@H](CN(C)Cc2ccc(C(F)(F)F)cc2)OCCCC[C@@H](C)O3)cc1`, “active”; under `Cc1ccc(S(=O)(=O)N(C)C[C@@H]2Oc3ccc(NC(=O)CCCN(C)C)cc3C(=O)N([C@@H](C)CO)C[C@H]2C)cc1`, “inactive”. For `COc1ccc2c(c1)OCC(Cc1ccc(O)c(OC)c1)C2=O` (configuration not stated), the cytotoxicity call is “inactive”. Then `CN1CCN(C(=O)C[C@H]2CC[C@@H]3[C@@H](COc4ccc(NC(=O)c5cccs5)cc4C(=O)N3C)O2)CC1`, with “inactive”; and `COc1ccc(S(=O)(=O)Nc2ccc3c(c2)C(=O)N([C@H](C)CO)C[C@H](C)[C@@H](CN(C)C(=O)Nc2ccc4c(c2)OCO4)OCCCC[C@@H](C)O3)cc1`, with “inactive”; and `C[C@@H]1CCCCO[C@H](CN(C)C(=O)Nc2ccc(C(F)(F)F)cc2)[C@H](C)CN([C@H](C)CO)C(=O)c2cc(NS(=O)(=O)c3ccc(F)cc3)ccc2O1`, with “active”. Take `N#C/C(=C\c1ccc(O)c(O)c1)C(N)=O`: the cytotoxicity call was “active”. As to `C[C@@H]1CCCCO[C@@H](CN(C)Cc2ccncc2)[C@H](C)CN([C@@H](C)CO)C(=O)c2cc(NC(=O)Nc3ccc(C(F)(F)F)cc3)ccc2O1`, the cytotoxicity call is “inactive”.

As to `COC(=O)c1cc(S(=O)(=O)N2CCOCC2)cn1C`, the cytotoxicity call is “inactive”. With `C[C@@H]1CCCCO[C@@H](CN(C)Cc2ccc3c(c2)OCO3)[C@H](C)CN([C@H](C)CO)C(=O)c2cc(NS(=O)(=O)c3ccccc3)ccc2O1`, the cytotoxicity call is “active”.
